Reference: PubChem BioAssay (EPA / NIEHS)
“And” between values parts separate entries of the source, which are not always exact repeats. Equal entries are not always repeated. The source made the active and inactive calls. Rule for the calls: active = hit-call score of the fitted dose curve at least 0.9, where 1 is the maximum; inactive = score below 0.9.

Columns and labels:
[1] = molecular target: Nuclear respiratory factor 1 (Homo sapiens) (UniProt Q16656); assay: ATG_NRF1_CIS: Attagene CIS-FACTORIAL HepG2 Assay for human Nuclear Respiratory Factor 1 (NRF1) Orphan Gene (AID 2282987); settings: HepG2 NRF1 cis-element reporter, Attagene multiplex; actives raise or lower the signal
Nuclear respiratory factor 1 (Homo sapiens), sequence (Q16656 whole entry, looked up, the tested form may be a part): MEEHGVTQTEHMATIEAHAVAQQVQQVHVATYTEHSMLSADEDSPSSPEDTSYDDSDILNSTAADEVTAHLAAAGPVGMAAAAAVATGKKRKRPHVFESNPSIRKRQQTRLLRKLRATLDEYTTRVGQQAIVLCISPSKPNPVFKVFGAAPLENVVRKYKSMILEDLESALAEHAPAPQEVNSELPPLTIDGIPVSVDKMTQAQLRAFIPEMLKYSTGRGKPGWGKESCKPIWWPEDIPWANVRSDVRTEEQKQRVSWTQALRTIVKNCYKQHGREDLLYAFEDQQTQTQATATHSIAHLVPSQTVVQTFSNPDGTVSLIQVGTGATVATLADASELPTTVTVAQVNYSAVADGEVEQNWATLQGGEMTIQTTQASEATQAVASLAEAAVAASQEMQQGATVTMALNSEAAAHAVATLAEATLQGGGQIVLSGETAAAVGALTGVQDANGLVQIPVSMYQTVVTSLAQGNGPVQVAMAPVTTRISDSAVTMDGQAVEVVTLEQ
Procedure, shortened: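 Fluorescence intensity of labelled reporter cDNA fragments, resolved by capillary electrophoresis, served as readout for NRF1 cis-element activity. Transiently transfected HepG2 cells were dosed for 24 hours; activity in either direction was fitted against DMSO negative control.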

[2] = ATG_NFI_CIS: Attagene CIS-FACTORIAL HepG2 Assay for human Nuclear Factor I (NFI) (AID 2282989); settings: HepG2 cis-regulatory reporter, NFI response element transcription; actives raise or lower the signal
Procedure, shortened: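 HepG2, transient MRTU, 24 h exposure; RNA→cDNA→PCR→FAM label→HpaI→CE fluorescence. Bidirectional fit, DMSO = baseline.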

[3] = molecular target: Myc proto-oncogene protein (Homo sapiens) (UniProt P01106); assay: ATG_Myc_CIS: Attagene CIS-FACTORIAL HepG2 Assay for human Myelocytomatosis (Myc) Proto-Oncogene Transcription Factor (AID 2282990); settings: HepG2, Attagene cis-reporter transcription factor activity; actives raise or lower the signal
Myc proto-oncogene protein (Homo sapiens), sequence (P01106 whole entry, looked up, the tested form may be a part): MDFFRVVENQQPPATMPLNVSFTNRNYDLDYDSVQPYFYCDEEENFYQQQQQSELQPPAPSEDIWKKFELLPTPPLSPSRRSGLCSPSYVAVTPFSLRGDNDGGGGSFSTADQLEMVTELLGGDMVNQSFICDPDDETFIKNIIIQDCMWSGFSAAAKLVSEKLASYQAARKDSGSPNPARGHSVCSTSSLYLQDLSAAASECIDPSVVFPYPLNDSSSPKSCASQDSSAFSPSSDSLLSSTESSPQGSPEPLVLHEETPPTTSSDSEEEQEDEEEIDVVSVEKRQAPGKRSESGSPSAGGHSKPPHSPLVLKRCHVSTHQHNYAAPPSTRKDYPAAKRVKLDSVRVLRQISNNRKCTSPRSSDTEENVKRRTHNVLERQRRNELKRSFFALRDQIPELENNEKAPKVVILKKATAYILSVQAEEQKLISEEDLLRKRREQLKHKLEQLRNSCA
Procedure, shortened: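 Fluorescence intensity of reporter-specific cDNA fragments, separated by capillary electrophoresis, gives the signal. Transfected HepG2 cells carrying cis-promoter reporter constructs are incubated with compound for 24 h; DMSO serves as baseline.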

[4] = ATG_NRF2_ARE_CIS: Attagene CIS-FACTORIAL HepG2 Assay for human Nuclear Factor Erythroid 2 Related Factor 2 (NFR2) response to Antioxidant Response Elements (ARE) (AID 2282992); settings: HepG2 Attagene ARE/NRF2 reporter, transcription factor activity; actives raise or lower the signal;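 for AC50: reporter mRNA level measured by RT-PCR and capillary electrophoresis fluorescence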
Procedure, shortened: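 Readout: reporter mRNA quantified by RT-PCR plus FAM-labelled primer extension, HpaI digestion and capillary electrophoresis, 24 h after dosing transfected HepG2 cells. Gain or loss of signal is fitted bidirectionally against DMSO baseline.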

[5] = ATG_Oct_MLP_CIS: Attagene CIS-FACTORIAL HepG2 Assay for human Octamer-Binding Transcription Factor (Oct) (AID 2282993); settings: HepG2 Attagene cis-factorial Oct reporter, mRNA; actives raise or lower the signal
Procedure, shortened: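 Multiplexed cis-reporter assay in human liver HepG2 cells, 24 h incubation. Reporter RNA amplified and labelled, then resolved by capillary electrophoresis; DMSO serves as negative control and baseline.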

[6] = molecular target: Cellular tumor antigen p53 (Homo sapiens) (UniProt P04637); assay: ATG_p53_CIS: Attagene CIS-FACTORIAL HepG2 Assay for human p53 Transcription Factor (AID 2282994); settings: HepG2 p53 cis-element reporter, Attagene mRNA; actives raise or lower the signal
Cellular tumor antigen p53 (Homo sapiens), sequence (P04637 whole entry, looked up): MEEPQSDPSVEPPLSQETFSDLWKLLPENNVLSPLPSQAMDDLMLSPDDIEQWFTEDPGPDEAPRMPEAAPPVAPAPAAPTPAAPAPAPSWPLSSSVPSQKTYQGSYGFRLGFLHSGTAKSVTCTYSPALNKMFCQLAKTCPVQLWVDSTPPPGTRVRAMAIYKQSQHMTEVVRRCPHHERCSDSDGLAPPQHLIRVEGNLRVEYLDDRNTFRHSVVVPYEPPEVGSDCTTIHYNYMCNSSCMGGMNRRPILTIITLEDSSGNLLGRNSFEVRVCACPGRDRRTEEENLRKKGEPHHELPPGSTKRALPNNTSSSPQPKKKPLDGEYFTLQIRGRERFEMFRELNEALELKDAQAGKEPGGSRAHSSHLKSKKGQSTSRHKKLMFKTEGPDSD
Procedure, shortened: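 Read-out: reporter mRNA by RT-PCR plus capillary electrophoresis with fluorescence detection. Human HepG2 liver cells carried transfected multi-reporter cis-element constructs, dosed 24 h. Gain or loss of signal fitted bidirectionally against DMSO control.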

[7] = BSK_3C_uPAR: BioMAP Diversity Plus: 3C Assay for Urokinase-type plasminogen activator receptor (uPAR) Biomarker Activity (AID 2282998); settings: BioMAP 3C HUVEC, uPAR biomarker ELISA; actives raise or lower the signal
Procedure, shortened: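 Dose primary human umbilical vein endothelial cells, incubate 24 h, measure cell-surface uPAR by ELISA, then fit the signal in both directions against the DMSO negative control.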

[8] = BSK_3C_VCAM1: BioMAP Diversity Plus: 3C Assay for Vascular cell adhesion molecule 1 (VCAM1) Biomarker Activity (AID 2282999); settings: BioMAP 3C HUVEC, VCAM1 ELISA, cytokine-stimulated; actives raise or lower the signal
Procedure, shortened: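 HUVEC primary cells, 24 h compound exposure; VCAM-1 by ELISA; gain/loss of signal fitted bidirectionally vs DMSO baseline.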

[9] = BSK_3C_TissueFactor: BioMAP Diversity Plus: 3C Assay for Tissue Factor Biomarker Activity (AID 2282997); settings: BioMAP 3C HUVEC, tissue factor biomarker readout; actives raise or lower the signal
Procedure, shortened: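 Tissue factor on primary human umbilical vein endothelium was read by ELISA 24 h after dosing, gain or loss relative to DMSO. Cytotoxicity ran alongside via SRB (0.1%, TCA-fixed, 560 nm).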

[10] = ATG_NF_kB_CIS: Attagene CIS-FACTORIAL HepG2 Assay for human Nuclear Factor Kappa B (NF-kB) (AID 2282991); settings: HepG2 Attagene cis-factorial NF-kB reporter mRNA; actives raise or lower the signal
Procedure, shortened: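 Endogenous transcription factor activity in HepG2 was captured via cis-regulated reporter constructs; after 24 h dosing, reporter mRNA was reverse-transcribed, amplified, fluorescently labelled and sized by capillary electrophoresis, with activity fitted bidirectionally relative to DMSO.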

Measured: AC50

CC1OC(=O)C(C)OC1=O (stereo not given)
inactive: [1] | [2] | [3] | [4] | [5] | [6]

COC(=O)CC(C)CCC=C(C)C (stereo not given)
inactive: [1] | [2] | [3] | [4] | [5] | [6]

CC=C(C)C(C)=O
not listed: [6] | [9] | [10]
inactive: all other assays above

CCCCCCCCCCCC(C)=O
inactive: [2] | [3] | [5]
active: [1] 158 µM | [4] 75.2 µM | [6] 147 µM | [7] 34.5 µM | [8] 29.8 µM

Oc1c(Cl)cc(Cl)c(Cl)c1Cl
inactive: [1] | [2] | [3] | [6]
active: [4] 27.1 µM | [5] 100 µM | [7] 20 µM | [8] 20 µM

CCOC(=O)C1=NOC(c2ccccc2)(c2ccccc2)C1
active: [4] 65.1 µM
not listed: [10]
inactive: all other assays above

CC(C)c1ccc(O)c(C(C)C)c1
inactive: [1] | [2] | [3] | [6]
active: [4] 24.6 µM

CC(C)=CCCC(C)=CC#N
inactive: [1] | [2] | [3] | [4] | [5] | [6]

CCN1CN(CC)CN(CC)C1
active: [2] 162 µM | [5] 159 µM
not listed: [9] | [10]
inactive: all other assays above

O=C1CCCCCCCCCCC1
not listed: [9] | [10]
inactive: all other assays above

C=CCNCC=C
inactive: [1] | [2] | [3] | [4] | [5] | [6]

O=C(OCCc1ccccc1)c1ccccc1
inactive: [1] | [2] | [3] | [4] | [5] | [6]

CC1=CCC(C(C)C)C=C1 (stereo not given)
active: [4] 25.3 µM
inactive: [1] | [2] | [3] | [5] | [6]

Nc1cccc(N)n1
not listed: [6] | [9] | [10]
inactive: all other assays above

COc1ccc(C(=O)/C(Br)=C\C(=O)O)cc1
active: [4] 2.53 µM | [5] 49.4 µM | [7] 29.7 µM and 31.7 µM | [8] 14.2 µM and 20 µM
inactive: [1] | [2] | [3] | [6]

CC1(C)CC(O)CC(C)(C)N1[O]
active: [4] 26.6 µM
not listed: [6] | [9] | [10]
inactive: all other assays above

COC(=O)c1ccccc1C
inactive: [1] | [2] | [3] | [4] | [5] | [6]

CCCCCCCC(=O)OCC(COC(=O)CCCCCCC)OC(=O)CCCCCCC
inactive: [1] | [2] | [3] | [4] | [5] | [6]

CC(CC=O)CC(C)(C)C (stereo not given)
inactive: [1] | [2] | [3] | [4] | [5] | [6]

O=C(OCc1ccccc1)c1ccc(O)cc1
inactive: [1] | [2] | [3] | [6]
active: [4] 64.4 µM | [5] 125 µM

CC(C)CCCCCOC(=O)CS
active: [4] 19.5 µM
not listed: [9] | [10]
inactive: all other assays above

CC(CCC(=O)O)(c1ccc(O)cc1)c1ccc(O)cc1
not listed: [9] | [10]
inactive: all other assays above

CC(CC(C)C)=NO
inactive: [1] | [2] | [3] | [4] | [5] | [6]

C=CCCCCCCCCO
inactive: [1] | [2] | [3] | [4] | [5] | [6]

CCCCNS(=O)(=O)c1ccc(C)cc1
inactive: [1] | [2] | [3] | [4] | [6]

O=C1CCCCCCCCCCCN1
not listed: [9] | [10]
inactive: all other assays above

CC(C)C(=O)OCCc1ccccc1
not listed: [6] | [10]
inactive: all other assays above

O=C(Cl)c1ccc(C(=O)Cl)cc1
inactive: [1] | [2] | [3] | [4] | [5] | [6]

COc1ccc(-c2coc3cc(O)cc(O)c3c2=O)cc1
active: [1] 25.9 µM | [4] 27.2 µM | [5] 39 µM | [6] 159 µM
inactive: [2]

Cn1cccc1
inactive: [1] | [5] | [6]
active: [2] 26.2 µM | [4] 29.5 µM

Cc1cccc(C(C)(C)C)c1O
inactive: [1] | [2] | [10] | [4] | [5] | [6]

Cc1c[nH]c(=O)[nH]c1=O
inactive: [1] | [2] | [3] | [4] | [6]

Nc1ccc(C(=O)O)cc1
not listed: [3]
inactive: all other assays above

CC(=O)c1ccc(S(=O)(=O)NC(=O)NC2CCCCC2)cc1
inactive: [1] | [2] | [10] | [4] | [5] | [6]

CCCCCCCC(=O)OCC
inactive: [1] | [2] | [10] | [4] | [5] | [6]

C=CC(=O)OCC(C)OCC(C)OCC(C)OC(=O)C=C (stereo not given)
active: [4] 25.6 µM | [6] 145 µM | [9] 11.6 µM | [7] 24.6 µM | [8] 12.1 µM
inactive: [1] | [2] | [3]

CC(C)CCOCc1ccccc1
inactive: [1] | [2] | [10] | [4]

Nc1ncnc2nc[nH]c12
inactive: [1] | [2] | [10] | [4] | [5] | [6]

C=CC(=O)OCCCCCCCC(C)C
active: [4] 58 µM | [5] 121 µM | [8] 13 µM
not listed: [3] | [9]
inactive: all other assays above

O=C1c2ccccc2C(=O)c2cc(S(=O)(=O)O)ccc21
inactive: [1] | [2] | [10] | [5]
active: [4] 100 µM

CCc1cccc(CC)c1
inactive: [1] | [2] | [3] | [4] | [6]

C=C(C)OC(C)=O
inactive: [1] | [2] | [10] | [4] | [6]

[Cl][Sc]([Cl])[Cl]
inactive: [1] | [2] | [10] | [4] | [5] | [6]

NC(=O)Nc1ccccc1
inactive: [1] | [2] | [10] | [4] | [5] | [6]

CC12CCC(CC1)C(C)(C)O2
inactive: [1] | [2] | [3] | [4] | [6]

Cc1noc(NS(=O)(=O)c2ccc(N)cc2)c1C
inactive: [1] | [2] | [10] | [4] | [5] | [6]

O=C(O)c1cc(O)c2ccccc2c1O
inactive: [1] | [2] | [5] | [6]
active: [4] 7.34 µM

CC=C(C)C=CC=C(C)C
active: [4] 26.8 µM | [9] 20 µM | [8] 18.6 µM
not listed: [3]
inactive: all other assays above

CCCCCCCCCCCCCCCCCCOS(=O)(=O)O
active: [1] 49.5 µM | [2] 33.4 µM | [10] 58.1 µM | [4] 13.7 µM | [6] 18.4 µM
inactive: [5]

CCCCCCCCCCCC(=O)N(C)CC(=O)O
active: [4] 97.5 µM
not listed: [3] | [6] | [10]
inactive: all other assays above

CCCCC/C=C\C/C=C\CCCCCCCC(=O)O
active: [2] 163 µM | [4] 51.6 µM
inactive: [1] | [3] | [6]

CC(C)CO
inactive: [1] | [2] | [10] | [4] | [5]

CC(=O)OC1CCCCC1C(C)(C)C (stereo not given)
inactive: [1] | [2] | [10] | [4] | [5] | [6]

N#Cc1ccc(C(c2ccc(C#N)cc2)n2cncn2)cc1
inactive: [1] | [2] | [4]

C=Cc1cccc(C)c1
inactive: [1] | [2] | [3] | [4] | [6]

Nc1nc(N)nc(-c2ccccc2)n1
inactive: [1] | [2] | [4] | [5] | [7] | [8]

Cc1ccc([N+](=O)[O-])cc1N
not listed: [5] | [9] | [10]
inactive: all other assays above
